# Key:
# Test in all cases: DAPPL (digital affinity profiling via proximity ligation, sequencing); 10 mM Tris-HCl pH 7.5, 50 mM NaCl, 1 mM DTT, 4% glycerol, room temperature, 30 min; GST-TFs on glutathione beads, 16-mer random dsDNA library, 0.1% formaldehyde crosslink after washing; high values mean tight binding
# [1] = molecular target: T1, FEV (Homo sapiens, UniProt Q99581 1-238); settings: protein: recombinant; tags: N-terminal GST; dsDNA, one strand shown
# T1 sequence: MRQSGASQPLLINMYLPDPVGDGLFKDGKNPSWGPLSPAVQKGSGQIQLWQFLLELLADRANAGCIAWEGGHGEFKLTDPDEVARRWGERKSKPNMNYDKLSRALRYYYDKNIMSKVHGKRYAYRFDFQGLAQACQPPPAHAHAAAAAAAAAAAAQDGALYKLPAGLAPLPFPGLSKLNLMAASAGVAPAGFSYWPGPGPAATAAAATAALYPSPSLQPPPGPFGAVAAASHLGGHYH
# How it was run: (§1)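 A tag-only sample was pooled with DNA-barcoded human transcription factors that had been expressed in yeast as GST fusions and captured on glutathione beads. The pools were incubated for 30 min at room temperature with 200 nmole of a random double-stranded 16-mer DNA library in Tris/NaCl/DTT/glycerol buffer, then washed, crosslinked with 0.1% formaldehyde, proximity-ligated (BsaI/T4 ligase, 1 h, 37 °C), PCR-amplified and sequenced on an Illumina NextSeq500. Binding signal is each hexamer's read frequency for a factor divided by its frequency for the tag-only sample.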
# [2] = molecular target: ETV5 (Homo sapiens, UniProt P41161 1-510); settings: protein: recombinant; tags: N-terminal GST; dsDNA, one strand shown
# Chain of ETV5 (P41161 whole entry): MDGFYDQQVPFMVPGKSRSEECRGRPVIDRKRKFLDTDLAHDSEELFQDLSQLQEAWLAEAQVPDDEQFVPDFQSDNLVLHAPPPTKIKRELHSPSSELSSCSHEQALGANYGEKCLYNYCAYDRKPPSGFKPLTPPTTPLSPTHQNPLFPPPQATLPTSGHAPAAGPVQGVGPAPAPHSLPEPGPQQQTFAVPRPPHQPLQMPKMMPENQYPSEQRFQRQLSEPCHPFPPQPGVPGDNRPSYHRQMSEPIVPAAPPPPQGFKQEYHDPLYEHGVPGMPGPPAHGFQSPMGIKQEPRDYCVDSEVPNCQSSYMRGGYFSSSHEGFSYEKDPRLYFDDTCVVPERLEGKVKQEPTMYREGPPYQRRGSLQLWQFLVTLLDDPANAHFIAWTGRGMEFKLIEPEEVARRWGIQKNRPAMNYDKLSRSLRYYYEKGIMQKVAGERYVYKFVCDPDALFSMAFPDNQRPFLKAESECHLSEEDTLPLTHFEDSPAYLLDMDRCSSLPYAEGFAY
# How it was run: as §1
# [3] = molecular target: HSF1 (Homo sapiens, UniProt Q00613 1-529); settings: protein: recombinant; tags: N-terminal GST; chain copies: 3; dsDNA, one strand shown
# Chain of HSF1 (Q00613 whole entry): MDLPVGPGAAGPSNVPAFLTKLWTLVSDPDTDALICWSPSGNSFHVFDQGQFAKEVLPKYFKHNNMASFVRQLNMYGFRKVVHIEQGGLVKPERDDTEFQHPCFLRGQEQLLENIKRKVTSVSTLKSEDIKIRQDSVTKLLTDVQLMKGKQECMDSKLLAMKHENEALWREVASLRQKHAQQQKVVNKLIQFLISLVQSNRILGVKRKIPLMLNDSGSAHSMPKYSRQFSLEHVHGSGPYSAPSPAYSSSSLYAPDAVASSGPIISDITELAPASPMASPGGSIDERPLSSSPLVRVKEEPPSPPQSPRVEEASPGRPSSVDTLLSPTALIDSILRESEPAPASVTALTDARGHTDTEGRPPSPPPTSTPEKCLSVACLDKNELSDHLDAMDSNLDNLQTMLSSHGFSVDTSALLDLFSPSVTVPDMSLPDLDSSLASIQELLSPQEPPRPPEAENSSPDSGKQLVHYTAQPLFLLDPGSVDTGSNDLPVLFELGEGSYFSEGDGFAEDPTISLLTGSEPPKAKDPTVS
# How it was run: as §1
# [4] = molecular target: T2, SPIC (Homo sapiens, UniProt Q8N5J4 1-248); settings: protein: recombinant; tags: N-terminal GST; dsDNA, one strand shown
# T2 sequence: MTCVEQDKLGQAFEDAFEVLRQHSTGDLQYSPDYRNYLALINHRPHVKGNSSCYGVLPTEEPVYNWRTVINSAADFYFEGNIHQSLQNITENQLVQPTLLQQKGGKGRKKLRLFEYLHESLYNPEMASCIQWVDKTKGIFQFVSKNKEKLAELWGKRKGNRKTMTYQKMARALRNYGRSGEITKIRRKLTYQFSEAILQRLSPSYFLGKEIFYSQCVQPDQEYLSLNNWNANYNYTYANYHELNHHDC
# How it was run: as §1
# [5] = molecular target: ELF4 (Homo sapiens, UniProt Q99607 1-663); settings: protein: recombinant; tags: N-terminal GST; dsDNA, one strand shown
# Chain of ELF4 (Q99607 whole entry): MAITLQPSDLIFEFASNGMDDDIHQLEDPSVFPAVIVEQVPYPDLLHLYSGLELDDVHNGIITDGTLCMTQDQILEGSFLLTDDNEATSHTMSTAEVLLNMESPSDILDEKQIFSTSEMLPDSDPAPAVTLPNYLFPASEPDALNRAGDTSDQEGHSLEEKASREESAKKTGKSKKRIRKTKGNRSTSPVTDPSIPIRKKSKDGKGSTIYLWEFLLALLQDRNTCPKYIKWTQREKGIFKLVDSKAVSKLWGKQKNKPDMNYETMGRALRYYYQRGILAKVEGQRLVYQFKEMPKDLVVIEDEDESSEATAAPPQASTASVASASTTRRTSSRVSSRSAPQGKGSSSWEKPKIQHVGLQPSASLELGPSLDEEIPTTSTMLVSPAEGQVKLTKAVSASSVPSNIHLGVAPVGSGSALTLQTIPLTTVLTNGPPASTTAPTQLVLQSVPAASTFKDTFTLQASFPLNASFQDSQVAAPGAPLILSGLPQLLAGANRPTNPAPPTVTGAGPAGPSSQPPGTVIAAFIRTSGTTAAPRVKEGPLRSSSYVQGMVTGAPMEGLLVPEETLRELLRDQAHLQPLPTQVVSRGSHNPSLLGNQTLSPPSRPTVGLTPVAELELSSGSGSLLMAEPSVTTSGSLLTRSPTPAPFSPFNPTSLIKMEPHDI
# How it was run: as §1
# [6] = molecular target: T3, ELK4 (Homo sapiens, UniProt P28324-2 1-405); settings: protein: recombinant; tags: N-terminal GST; dsDNA, one strand shown
# T3 sequence: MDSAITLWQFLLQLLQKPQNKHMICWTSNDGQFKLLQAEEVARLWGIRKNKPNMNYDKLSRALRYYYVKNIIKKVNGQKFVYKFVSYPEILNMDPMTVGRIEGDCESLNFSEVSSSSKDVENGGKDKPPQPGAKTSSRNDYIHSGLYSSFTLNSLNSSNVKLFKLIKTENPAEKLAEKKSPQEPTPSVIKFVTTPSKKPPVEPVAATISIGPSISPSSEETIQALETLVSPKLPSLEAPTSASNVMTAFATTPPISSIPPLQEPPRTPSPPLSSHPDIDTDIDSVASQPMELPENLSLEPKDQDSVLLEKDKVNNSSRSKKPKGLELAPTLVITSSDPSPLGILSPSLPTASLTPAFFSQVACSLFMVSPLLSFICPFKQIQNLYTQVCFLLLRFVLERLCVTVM
# How it was run: as §1
# [7] = molecular target: T4, ETV2 (Homo sapiens, UniProt O00321 1-342); settings: protein: recombinant; tags: N-terminal GST; dsDNA, one strand shown
# T4 sequence: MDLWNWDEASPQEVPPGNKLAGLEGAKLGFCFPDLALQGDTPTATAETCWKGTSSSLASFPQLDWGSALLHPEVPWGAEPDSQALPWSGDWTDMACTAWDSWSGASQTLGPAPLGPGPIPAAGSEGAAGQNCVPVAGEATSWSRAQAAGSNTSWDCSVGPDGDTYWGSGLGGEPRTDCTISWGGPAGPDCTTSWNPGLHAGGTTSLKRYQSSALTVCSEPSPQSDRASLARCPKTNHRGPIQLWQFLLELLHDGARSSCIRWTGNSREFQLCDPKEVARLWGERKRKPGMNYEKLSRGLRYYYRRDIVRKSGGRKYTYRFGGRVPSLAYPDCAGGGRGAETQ
# How it was run: as §1
# [8] = molecular target: T5, ELF3 (Homo sapiens, UniProt P78545 1-371); settings: protein: recombinant; tags: N-terminal GST; dsDNA, one strand shown
# T5 sequence: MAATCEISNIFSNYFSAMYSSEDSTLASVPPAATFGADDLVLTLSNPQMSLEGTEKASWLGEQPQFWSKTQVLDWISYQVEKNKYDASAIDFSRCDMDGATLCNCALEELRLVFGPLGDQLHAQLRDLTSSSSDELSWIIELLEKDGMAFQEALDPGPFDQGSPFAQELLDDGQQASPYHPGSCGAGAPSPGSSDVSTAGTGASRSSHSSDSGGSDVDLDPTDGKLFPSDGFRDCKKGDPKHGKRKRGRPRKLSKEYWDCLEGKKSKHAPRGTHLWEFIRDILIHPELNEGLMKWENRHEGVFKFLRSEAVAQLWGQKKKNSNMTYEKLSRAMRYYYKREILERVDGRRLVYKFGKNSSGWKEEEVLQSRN
# How it was run: as §1
# [9] = molecular target: CRX (Homo sapiens, UniProt O43186 1-299); settings: protein: recombinant; tags: N-terminal GST; dsDNA, one strand shown
# Chain of CRX (O43186 whole entry): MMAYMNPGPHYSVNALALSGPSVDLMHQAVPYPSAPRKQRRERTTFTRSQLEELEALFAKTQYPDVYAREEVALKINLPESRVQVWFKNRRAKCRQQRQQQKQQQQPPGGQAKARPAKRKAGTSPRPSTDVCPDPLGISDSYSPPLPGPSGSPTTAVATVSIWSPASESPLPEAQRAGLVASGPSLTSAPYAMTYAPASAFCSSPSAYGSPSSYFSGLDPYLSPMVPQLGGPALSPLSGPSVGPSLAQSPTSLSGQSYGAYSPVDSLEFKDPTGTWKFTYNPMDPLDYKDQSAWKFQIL
# How it was run: as §1
# [10] = molecular target: ETV1 (Homo sapiens, UniProt P50549 1-477); settings: protein: recombinant; tags: N-terminal GST; dsDNA, one strand shown
# Chain of ETV1 (P50549 whole entry): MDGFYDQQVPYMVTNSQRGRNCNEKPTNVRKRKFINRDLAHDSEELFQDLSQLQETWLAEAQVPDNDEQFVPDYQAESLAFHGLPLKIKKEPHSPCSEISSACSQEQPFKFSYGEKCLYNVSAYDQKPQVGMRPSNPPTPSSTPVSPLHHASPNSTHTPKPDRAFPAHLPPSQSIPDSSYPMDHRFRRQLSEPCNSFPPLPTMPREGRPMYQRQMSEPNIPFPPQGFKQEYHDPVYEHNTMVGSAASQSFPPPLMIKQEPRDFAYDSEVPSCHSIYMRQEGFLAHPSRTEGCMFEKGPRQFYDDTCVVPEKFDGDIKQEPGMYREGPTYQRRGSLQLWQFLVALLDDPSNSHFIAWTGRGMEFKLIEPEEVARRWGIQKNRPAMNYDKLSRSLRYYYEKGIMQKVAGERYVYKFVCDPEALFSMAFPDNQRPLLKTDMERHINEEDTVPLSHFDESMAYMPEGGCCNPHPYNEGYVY
# How it was run: as §1
sequence,measurement,setting,value
ACTACG,binding signal,[1],"1.34 fold enrichment (6-mer frequency, TF over GST control)"
same,binding signal,[2],"1.27 fold enrichment (6-mer frequency, TF over GST control)"
same,binding signal,[3],"1.09 fold enrichment (6-mer frequency, TF over GST control)"
same,binding signal,[4],"1.12 fold enrichment (6-mer frequency, TF over GST control)"
same,binding signal,[5],"1.26 fold enrichment (6-mer frequency, TF over GST control)"
same,binding signal,[6],"1.32 fold enrichment (6-mer frequency, TF over GST control)"
same,binding signal,[7],"1.33 fold enrichment (6-mer frequency, TF over GST control)"
same,binding signal,[8],"1.28 fold enrichment (6-mer frequency, TF over GST control)"
same,binding signal,[9],"1.08 fold enrichment (6-mer frequency, TF over GST control)"
same,binding signal,[10],"1.25 fold enrichment (6-mer frequency, TF over GST control)"

# Reference: article PMC7862700, “An all-to-all approach to the identification of sequence-specific readers for epigenetic DNA modifications on cytosine”
